The values below come from PubChem BioAssay (NCI).

Some test systems named below: SK-MEL-2 melanoma; EKVX NSCLC; SN12C renal; ACHN renal; CAKI-1 renal; A498 renal; CCRF-CEM leukemia; MOLT-4 leukemia; SR leukemia; RPMI-8226 leukemia; OVCAR-8 ovarian; OVCAR-5 ovarian; OVCAR-4 ovarian; SK-OV-3 ovarian; IGROV1 ovarian; OVCAR-3 ovarian; HS 578T breast; UO-31 renal; TK-10 renal; NCI/ADR-RES ovarian.
What all share (experiment): NCI-60 one-dose screen, 48 h (100 = growth as untreated, 0 = no growth, -100 = all killed)
Conditions in all cases: 10 µM unless noted

SMILES strings stand for the structures. About 83,000 compounds went through this panel and 20% of them were active in at least one assay; those are over-represented in the sample as a whole.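 Each cell line was grown in a 96-well plate and treated with one concentration of compound for 48 hours. Values below 10 were considered active.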 A number with no mark means an inactive call. Active and inactive are the calls of the source.

On to `CC[C@H]1CN2CCc3cc(OC)c(OC)cc3C2C[C@@H]1CC1NCCc2cc(OC)c(OC)cc21` (stereo partly drawn), for which the growth with SK-MEL-2 melanoma was -70.5% (active); in the experiment on EKVX NSCLC, -27.4% (active); with SN12C renal, -13.1% (active); in the experiment with ACHN renal, -16.5% (active); in the experiment with CAKI-1 renal, -34.3% (active); in the experiment on A498 renal, -49.9% (active). Moreover, the growth with CCRF-CEM leukemia is -18% (active); in the experiment with MOLT-4 leukemia it was -13.1% (active); with SR leukemia it was -9.39% (active); in the experiment on RPMI-8226 leukemia, -41% (active); in the experiment with OVCAR-8 ovarian it was -20.6% (active); with OVCAR-5 ovarian it was -12% (active). In addition, the growth is -9.56% (active) in the experiment on OVCAR-4 ovarian; -1.2% (active) with SK-OV-3 ovarian; -22.9% (active) with IGROV1 ovarian; -30.9% (active) with OVCAR-3 ovarian; -12% (active) in the experiment on HS 578T breast.

For the compound `CCc1nn2c(-c3ccc(Cl)cc3C)c(-c3cc(OC)c(OC)c(OC)c3)nc2s1`, the growth was 69.6% with SK-MEL-2 melanoma; 80.2% in the experiment with SN12C renal; 47.1% in the experiment on UO-31 renal; 77.2% in the experiment on TK-10 renal; 76.7% with ACHN renal; 55.2% in the experiment with CAKI-1 renal. Further, the growth in the experiment with A498 renal is 74.5%; in the experiment on CCRF-CEM leukemia, 85.1%; with MOLT-4 leukemia, 71%; in the experiment with SR leukemia, 48.3%; in the experiment with RPMI-8226 leukemia it was 63.8%; in the experiment on OVCAR-8 ovarian, 103%. For the same compound, the growth was 92.9% in the experiment with OVCAR-5 ovarian; 54% in the experiment on OVCAR-4 ovarian; 94.5% with SK-OV-3 ovarian; 73.1% with IGROV1 ovarian; 72.6% in the experiment on OVCAR-3 ovarian; 48.5% in the experiment on HS 578T breast. In addition, the growth in the experiment with NCI/ADR-RES ovarian was 78.3%.

As for `COc1cc(/C=C2\SC(N3CCCCC3)=NC2=O)ccc1OCCCCCCOc1ccc(/C=C2\SC(N3CCCCC3)=NC2=O)cc1OC`, the growth in the experiment with SK-MEL-2 melanoma was 2.01% (active); in the experiment on EKVX NSCLC, 31.4%; in the experiment with SN12C renal it was 25.3%; in the experiment on ACHN renal, 23.1%; in the experiment on CAKI-1 renal, 4.5% (active); in the experiment on A498 renal, 7.57% (active). Moreover, the growth in the experiment with CCRF-CEM leukemia is 1.05% (active); in the experiment with MOLT-4 leukemia it was 7.46% (active); in the experiment on SR leukemia, 0.724% (active); in the experiment on RPMI-8226 leukemia, -5.76% (active); with OVCAR-8 ovarian, 8.07% (active); with OVCAR-5 ovarian, 40.6%. Besides, the growth was 21% with OVCAR-4 ovarian; 41.9% with SK-OV-3 ovarian; 19.5% with IGROV1 ovarian; -82.9% (active) in the experiment with OVCAR-3 ovarian; 7.66% (active) in the experiment on HS 578T breast; 0.636% (active) with NCI/ADR-RES ovarian.

As to `CC(=O)c1ccc(NS(=O)(=O)c2ccc([N+](=O)[O-])cc2)cc1`, the growth was 95.1% with SK-MEL-2 melanoma; 99.5% in the experiment on SN12C renal; 77.8% in the experiment on UO-31 renal; 100% in the experiment with TK-10 renal; 93.8% with ACHN renal; 96.9% in the experiment with CAKI-1 renal. For the same compound, the growth in the experiment on A498 renal is 90.5%; in the experiment on CCRF-CEM leukemia, 93.8%; in the experiment on MOLT-4 leukemia, 87.1%; with SR leukemia, 83.8%; in the experiment on RPMI-8226 leukemia, 101%; in the experiment on OVCAR-8 ovarian, 106%. Also, the growth was 98.2% with OVCAR-5 ovarian; 112% in the experiment with OVCAR-4 ovarian; 95.7% with SK-OV-3 ovarian; 107% in the experiment with IGROV1 ovarian; 108% in the experiment with OVCAR-3 ovarian; 115% in the experiment with HS 578T breast. Also, in the experiment on NCI/ADR-RES ovarian, the growth is 109%.

As for `N#Cc1c(-c2ccccc2)cc(-c2ccccc2)n(CCC(=O)O)c1=O`, the growth was 9.85% (active) in the experiment on SK-MEL-2 melanoma; 76.8% with EKVX NSCLC; 69.1% in the experiment with SN12C renal; 75.6% in the experiment with TK-10 renal; 67.1% in the experiment with ACHN renal; 46.4% in the experiment on CAKI-1 renal. Also, the growth in the experiment on CCRF-CEM leukemia is 54.9%; in the experiment on MOLT-4 leukemia, 49.4%; in the experiment on SR leukemia it was 19.8%; in the experiment on RPMI-8226 leukemia, 50.3%; in the experiment with OVCAR-8 ovarian, 50.3%; with OVCAR-4 ovarian, 90.8%. Moreover, the growth in the experiment with SK-OV-3 ovarian was 92%; in the experiment on IGROV1 ovarian it was 50.2%; with OVCAR-3 ovarian, 14.8%; in the experiment with HS 578T breast it was 58.2%; in the experiment with NCI/ADR-RES ovarian, 33.7%.

`C/C(=C\CCc1ccsc1)CC/C=C(\C)CCCN1CCSCC1`: the growth in the experiment on SK-MEL-2 melanoma was 89.3%; in the experiment with SN12C renal it was 78.9%; in the experiment with UO-31 renal, 59.9%; in the experiment on TK-10 renal, 108%; in the experiment on ACHN renal, 94.7%; in the experiment on CAKI-1 renal, 87.5%. Moreover, the growth is 23.5% in the experiment on A498 renal; 73.7% with CCRF-CEM leukemia; 81.2% with MOLT-4 leukemia; 53.6% with SR leukemia; 58% with RPMI-8226 leukemia; 99.9% with OVCAR-8 ovarian. In addition, the growth in the experiment with OVCAR-5 ovarian is 94.8%; in the experiment on OVCAR-4 ovarian it was 84.3%; in the experiment on SK-OV-3 ovarian, 93.1%; in the experiment on IGROV1 ovarian, 94.1%; in the experiment on OVCAR-3 ovarian it was 82.3%; in the experiment on HS 578T breast it was 93.2%. Further, in the experiment with NCI/ADR-RES ovarian, the growth is 84.9%.

Take `CCOc1cc(/C=C/C(=O)C(C(=O)/C=C/c2ccc(OC(=O)CNc3nnc(C)s3)c(OCC)c2)C(=O)CNc2nnc(C)s2)ccc1OC(=O)CNc1nnc(C)s1`: the growth with SK-MEL-2 melanoma was 11%; with EKVX NSCLC, -13.9% (active); with SN12C renal, -3.17% (active); with TK-10 renal it was 32.4%; in the experiment with ACHN renal, -85.2% (active); with CAKI-1 renal it was -6.01% (active). Moreover, the growth is -41.7% (active) with A498 renal; -34.3% (active) with MOLT-4 leukemia; -68.3% (active) in the experiment with RPMI-8226 leukemia; 2.17% (active) with OVCAR-8 ovarian; -11.7% (active) with OVCAR-5 ovarian; 23.1% in the experiment with OVCAR-4 ovarian. In addition, the growth in the experiment with SK-OV-3 ovarian is 43.6%; in the experiment on IGROV1 ovarian, -53.7% (active); with OVCAR-3 ovarian, 11.3%; in the experiment on HS 578T breast, 10.1%; in the experiment with NCI/ADR-RES ovarian it was 7.78% (active).

Consider `O=C1C(=O)c2c(nc3ccc(Cl)cn23)-c2ccccc21`, for which the growth in the experiment on SK-MEL-2 melanoma is -90.2% (active); with EKVX NSCLC, -95.6% (active); with SN12C renal, -100% (active); in the experiment with ACHN renal it was -100% (active); in the experiment with CAKI-1 renal it was -95.4% (active); with A498 renal, -100% (active). Moreover, the growth with CCRF-CEM leukemia was -49.6% (active); in the experiment on MOLT-4 leukemia it was -94.5% (active); in the experiment with SR leukemia, -86.5% (active); with RPMI-8226 leukemia, -53.7% (active); in the experiment on OVCAR-8 ovarian, -100% (active); in the experiment on OVCAR-5 ovarian, -100% (active). Further, the growth in the experiment with OVCAR-4 ovarian is -100% (active); with SK-OV-3 ovarian it was -100% (active); in the experiment on OVCAR-3 ovarian, -96% (active); in the experiment with HS 578T breast, -33.8% (active); in the experiment on NCI/ADR-RES ovarian, -41.1% (active).
